Screening results: PubChem, National Center for Advancing Translational Sciences (NCATS)
KDM5B inhibitor = KDM5B demethylase inhibition | Q9UGL1 | hit rate 2.6% among 220,000 | AID 1347165 | KDM5B demethylase, FDH-coupled NADH fluorescence (FDH is formaldehyde dehydrogenase) | Potency, µM (series often up to 57.7 µM), hits mostly inhibitors; active = well fitted inhibition curve with a large enough effect; inconclusive = small, poorly fitted or top-dose-only effect; inactive = no such curve, though single readings can be large or run the other way; note: potency is the fitted concentration of half-maximal effect; 0% is about no effect; nearly all actives have a fitted effect of over 70% in size
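Compound dilutions met 200 nM (final) KDM5BΔAP for 10 min at room temperature before substrate addition. The substrate mix held 12.5 µM H3K4me3 with cofactors 25 µM α-ketoglutarate and 50 µM Fe²⁺. NADH signal gain over 30 min defined activity.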
IP6K1 inh = blocks human inositol hexakisphosphate kinase 1; AID 1645851; IP6K1 kinase, ADP-Glo luminescence, 2 h; active compounds read low; hit rate 0.81% among 140,000; activity change, % (series mostly up to about 58 µM); in the data active = activity change below about -25%; note: % is set by controls: 0 for no effect and ±100 for the full control effect
Target sequence (Q92551 whole entry, looked up): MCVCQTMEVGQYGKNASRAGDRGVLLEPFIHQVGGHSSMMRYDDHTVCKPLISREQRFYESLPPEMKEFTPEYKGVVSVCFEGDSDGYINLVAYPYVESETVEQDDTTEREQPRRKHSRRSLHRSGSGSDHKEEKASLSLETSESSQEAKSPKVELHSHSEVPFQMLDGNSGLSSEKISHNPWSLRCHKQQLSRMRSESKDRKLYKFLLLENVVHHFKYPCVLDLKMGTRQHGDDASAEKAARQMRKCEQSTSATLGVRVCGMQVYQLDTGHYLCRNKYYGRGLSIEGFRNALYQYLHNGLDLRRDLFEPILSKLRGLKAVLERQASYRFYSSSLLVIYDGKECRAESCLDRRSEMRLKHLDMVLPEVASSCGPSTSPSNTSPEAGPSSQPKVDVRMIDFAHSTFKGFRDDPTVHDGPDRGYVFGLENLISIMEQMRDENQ
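ADP-Glo luminescence measures ADP made by human IP6K1 during a 2 h RT reaction with ATP/IP6 (mix at 1.3 mM/130 uM); top library doses 57.5 and 19.1 uM final.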
* = called active by the depositor; i = inactive; ? = inconclusive; . = no result shown. A selection: hits, their analogues and other compounds. The true share with any hit is near 2.8%.

SMILES	KDM5B inhibitor	IP6K1 inh
Cn1c(CNC(=O)c2cc[nH]c2C2CCCNC2)nc2ccccc21 (configuration not stated)	32µM*	1
CN(C)C[C@@H]1CN(c2ncccn2)C[C@H]1NC(=O)c1nn(C)c2ccccc12	32µM*	6
COc1nccnc1NC1CCN(C(=O)c2ccco2)CC1	25µM*	10
CCCCCC(=O)N1CCC(=O)N(CC(=O)OCC)c2ccccc2C(OC)C1 (configuration not stated)	.	-4
CCc1ccc(CN(Cc2ccco2)c2cnc(S(C)(=O)=O)nc2C(=O)Nc2ccc(C)c(Cl)c2)cc1	i	-13
O=C(Cn1cc(SCc2cccc(F)c2)c2ccccc21)N1CCOCC1	?	-1
COc1ccc(S(=O)(=O)Nc2cc(C)cc(C)c2)c2cccnc12	i	.
O=C(CCN=C1NS(=O)(=O)c2ccccc21)N(Cc1ccc(F)cc1)C1CC1	i	.
Cn1ncc2c(C(=O)NC3Cc4ccccc4C3)cc(-c3ccccc3C(F)(F)F)nc21	.	4
CCn1c2ccccc2c2cc(CN3CCN(Cc4ccc(Br)cc4)CC3)ccc21	?	-58*
COc1cccc(-c2cc(C(=O)N(C)C)c3cnn(C)c3n2)c1	.	1
c1cc(-c2ccnc3nc(C4CCCCC4)nn23)ccn1	32µM*	-6
COc1ccc(Cn2c(=O)c(C(=O)NCc3cccc(F)c3)nc3cccnc32)cc1	.	-3
COCc1nc2nc(-c3ccccc3)c(-c3ccc(O)c(F)c3)cc2n1C	i	14
CCc1noc(-c2ccn3c(CNC(=O)CCc4ccccc4)nnc3c2)n1	25µM*	-1
COc1ccccc1-c1ccnc(N[C@H]2CO[C@H]3[C@@H]2OC[C@@H]3NS(C)(=O)=O)n1	35µM*	-9
CCOCCNC(=O)c1c(C)nc2cnccn12	.	2
CCOC(=O)C[C@@H]1C[C@@H](C(C)C)[C@H](CNC(=O)C2CC2)C=C1C	i	7
COCCNC(=O)c1ccc2c(c1)N(C)C(CC(=O)N1CCCCC1)CO2 (configuration not stated)	?	3
O=C(c1cnccn1)N1CCC([C@@H]2CNC[C@H]2CO)CC1	14µM*	-2
O=C(Nc1cnc(-c2cccc(Cl)c2)nc1)c1ccc(F)cc1F	i	-3
COc1ccc(NC(=O)c2cc3c(N4CCSCC4)nc(C)cn3n2)cc1OC	28µM*	-17
O=C(/C=C/c1ccc(OCCCF)cc1)N1CCN(Cc2ccccc2)CC1	i	.
CCC1=C(C(=O)OC)C(c2ccccc2C)N2C(CC(=O)NCC3CC3)=CSC2=N1 (configuration not stated)	32µM*	23
COC(=O)c1ccccc1NC(=O)Cn1cccc1-c1nc(-c2ccccc2)no1	28µM*	-9
SMILES	KDM5B inhibitor	IP6K1 inh
O=C(O)c1ccc(CN2Cc3[nH]cnc3C[C@H]2c2nc(-c3ccc(F)c(Cl)c3)no2)cc1	25µM*	-5
COCCCNC(=O)c1ccc(Cn2ccn3nc4c(c3c2=O)CCCC4)cc1	i	-3
C=CCOc1c(OC)ccc2c1CN(CC1CC1)C(=O)CCN2CC(O)COCc1ccco1 (configuration not stated)	.	-7
O=C(NC1CCCCC1)N1CCC(CCc2nc(C3CCOCC3)no2)CC1	.	6
O=C(Nc1cc(C2CC2)nn1-c1ccccc1)c1cccc(Br)c1	.	1
CN1CCC2(C1)CN(Cc1ccccc1)c1ccc(C(=O)NC3CCCCC3)cc12 (configuration not stated)	?	-2
CNC(=O)[C@@H]1CN(C(=O)c2ccc(C)[nH]c2=O)C[C@H]1c1nc(COC)no1	25µM*	1
COc1cccc([S+](=O)([O-])N2CCn3c(nn(-c4ccc(F)cc4F)c3=O)C2)c1	25µM*	0
Cc1cn2nc(C(=O)Nc3ccc(N(C)C)cc3)cc2c(N2CCCC2)n1	i	0
CNCCN1C(=O)CC[C@H]2CN(C(=O)c3ccc(Cl)cn3)CC[C@H]21	i	6
O=C(NCCc1ccc(Cl)cc1)c1ccc2oc(-c3ccncc3)nc2c1	.	10
C#CCN(CC(=O)C(C)(C)C)C(C)(C)C	i	.
N#Cc1cccc(C(=O)NCC(=O)N2CCCCCCNC(=O)CC2c2ccccc2)c1 (configuration not stated)	i	0
CCC(C)NC(=O)c1ccccc1-c1ccc(OC)nn1 (configuration not stated)	.	10
COc1ccc(-c2ncc(CN3CCOC(c4cccnc4)C3)cn2)cc1 (configuration not stated)	22µM*	5
CN1CCCN(S(=O)(=O)c2ccccc2Br)c2ccccc21	.	11
COCCNC(=O)c1ccc2nnc(C3CCOCC3)n2c1	.	-4
COCCNc1ccc(-c2noc([C@@H]3CCCN3Cc3cc(OC)c(OC)c(OC)c3)n2)cn1	?	14
